PABP polyA inh = PABP poly(A) RNA binding inhibitors, primary screen, biochemical, fluorescence polarization, uHTS. AID 2014, 2009. inhibition, % at 35 µM. 290,000 tested, 1% active. Polyadenylate-binding protein 1 (Homo sapiens), P11940;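 also: calls also rest on retests at 20 µM and on dose response follow-up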
MLLE-PAM2 inh = inhibitors of PABP1 MLLE–PAM2 peptide binding, primary screen, biochemical, fluorescence polarization, FITC-PAM2, GST-MLLE. Polyadenylate-binding protein 1 (Homo sapiens), P11940. inhibition, % at 20 µM. 360,000 tested, 0.36% active; in the data active = inhibition above about 35%, passing the limit was not always enough;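 also: plate controls were DMSO wells with GST-MLLE for no effect and wells lacking GST-MLLE protein for full effect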
PERK inhibitor = block of dimerizer-induced PERK translation repression, primary screen, PERK inhibitor project, CHO PERK-DD cells, SEAP luminescence, HTS; CHO PERK-DD fusion, SEAP luminescence translation reporter; inhibition, % at 5.6 µM; 220,000 tested, 0.17% active;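 active = inhibition above the mean inhibition of all tested compounds plus 3 SD, set separately per screening campaign, cut at about 2.9% in these data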;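 also: PERK kinase domain activated by AP20187 dimerizer at 100 nM; 0% = DMSO with dimerizer and 100% = rapamycin at 8.4 µM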
eIF4H inh = human eIF4H binding inhibitors, primary screen, translation initiation inhibitor project, biochemical, uHTS, fluorescence polarization | 290,000 tested, 0.94% active | Eukaryotic translation initiation factor 4H (Homo sapiens), Q15056 | inhibition, % at 35 µM | eIF4H fluorescence polarization binding assay | AID 2012, 2009;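 also: calls also rest on retests at 20 µM and on dose response follow-up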
eIF4E 4G PPI = eIF4E–eIF4G protein interaction inhibitors, primary screen, biochemical, uHTS, TR-FRET, eIF4GI fragment; Eukaryotic translation initiation factor 4E (Mus musculus) + Eukaryotic translation …; TR-FRET eIF4E-eIF4GI(517-606) binding, 2 h; inhibition, % at 21.7 µM; 220,000 tested, 0.37% active; AID 782, 2007;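 active = inhibition above about 30%, limit read from the data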;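 also: 0% = full FRET control wells and 100% = background wells lacking eIF4GI fragment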
* marks the source's active call; other numbers are inactive results; ? = inconclusive; nt = no result given; + = active, no number; [ ] = remark or other dose. In the library only some 1.6% were active in any assay of this set; here they are far more common. Unless noted, no rule for the calls is given here.

SMILES | PABP polyA inh | MLLE-PAM2 inh | PERK inhibitor | eIF4H inh | eIF4E 4G PPI
O=C(NN1C(=O)/C(=C/C=C/c2ccco2)SC1=S)c1ccncc1 | 94* | 0 | 1 | 84* | 37*
CCCn1cnc2c(=S)nc(N)[nH]c21 | 3 | 6 | 3.4* | -1 | 0
CC(C)CC(=O)NC(=S)NNC(=O)c1ccc([N+](=O)[O-])cc1 | 1 | 9 | 1 | 6 | 5
Oc1ccc(CCNc2ncnc3ccc(Cl)cc23)cc1 | 2 | 3 | nt | -2 | nt
Nc1cc(Nc2ccc(Br)cc2)nc(N)n1 | 30 | 43* | 3 | 49 | 5
CN1c2ccccc2N(C)C1(C)c1ccccc1 | 12* | 13 | 0 | 67* | 42*[fluorescence artefact?]
Cc1nc2cc(NC(=O)C3COc4ccccc4O3)ccc2s1 (stereo not drawn) | 55* | -101 | 0 | -2 | 6
O=c1[nH]c(Cc2cccc(C(F)(F)F)c2)nc2ccccc12 | -1 | 2 | nt | -10 | nt
O=C(O)c1cccc(N2C(=O)c3cccc4cccc(c34)C2=O)c1 | -4 | 12 | nt | -5 | nt
CCC(C)C(=O)N1c2ccccc2C(=C2SC(C(=O)OC)=C(C(=O)OC)S2)C(=S)C1(C)C (stereo not drawn) | 7 | 46* | 0 | -8 | 1
O=C(Nc1ccc2c(c1)OCO2)C1Cc2c(-c3ccc(Cl)cc3)ccnc2O1 (stereo not drawn) | nt | -6 | nt | nt | nt
COc1ccc(NC(=O)c2ccccc2)c([N+](=O)[O-])c1 | 1.5* | 8 | 0 | ? | 0
CC(=O)N(C1=C(N2CCOCC2)C(=O)c2ccccc2C1=O)c1ccc(C(=O)O)cc1 | 1 | 10 | 0 | 2 | 36*
COc1ccc2c(c1)CCN1C2CCN2C(=O)CCC21 (stereo not drawn) | 46* | 58* | -1 | 73* | -4
COc1cccc(OC)c1C(=O)NC(=S)Nc1ccc2oc(=O)ccc2c1 | 5 | 12 | 1 | -10 | -4
COC(CN(C)C(=O)c1ccc2c(c1)NC(=O)c1ccccc1S2)OC | -5 | 2 | nt | -2 | nt
CCN(CC)c1ccc(C(=O)NNC(=O)CN2C(=O)NC(C)(c3ccccc3)C2=O)cc1 (stereo not drawn) | nt | 14 | nt | nt | nt
COC(=O)c1cc(-c2ccccc2)sc1NC(=O)CN1C(=O)c2ccccc2C1=O | -6 | 36* | 0 | -8 | 1
Nc1nnc(CC(=O)N2CCCCC2)s1 | -2 | 16 | 1 | -7 | 46*
CC(CS(=O)(=O)c1ccc2c(c1)NC(=O)CS2)C(=O)N1CCN(c2cccc(Cl)c2)CC1 (stereo not drawn) | 34* | -28 | nt | 74* | nt
O=C1N(C2CCCC2)C[C@@H]2C[C@@H](c3cn[nH]c3-c3ccc(Cl)cc3)N3CCC[C@@]123 | 56* | -6 | -1 | 4 | -1
Cc1ccc(-c2cc(C(=O)N/N=C/c3ccco3)n[nH]2)s1 | + | 1 | 1 | 94* | 5
O=C(Nc1ccc(N2CCOCC2)cc1)Nc1ccc2nc(-c3ccco3)c(-c3ccco3)nc2c1 | 10 | 27 | -1 | 107 | -15
CC(=O)NC(Cc1ccccc1)C(=O)OCC(=O)c1ccccc1 (stereo not drawn) | -2 | 16 | 1 | -2 | 1
Cc1noc(C)c1S(=O)(=O)N(C)C[C@@H]1OCc2cnnn2CCCC(=O)N([C@H](C)CO)C[C@@H]1C | nt | -3 | nt | nt | nt
SMILES | PABP polyA inh | MLLE-PAM2 inh | PERK inhibitor | eIF4H inh | eIF4E 4G PPI
O=C(O)CCCN1C(=O)/C(=C/c2ccncc2)SC1=S | -12 | 31 | 0 | -9 | 3
CCc1c(C)sc(NC(=O)c2cc(C)on2)c1C#N | -4 | 18 | 0 | 5 | -4
Cc1ccc(S(=O)(=O)Nc2nc3ccccc3nc2Nc2cccc(S(=O)(=O)N3CCCC3)c2)cc1 | ? | 45* | -1 | ? | 4
O=C(NC(=S)Nc1ccc(S(=O)(=O)N2CCCCCC2)cc1)c1cccs1 | 2 | 28 | 0 | -2 | 3
CC1CCCCN1C(=S)Nc1ccc(S(=O)(=O)N2CCCCC2)cc1 (stereo not drawn) | nt | -75 | nt | nt | nt
CCN1CCN(Cc2nnc(-c3ccc(C)cc3)o2)CC1 | 6 | 7 | nt | 1 | nt
O=C(CSc1nc(Cc2ccccc2)nc2ccccc12)Nc1ccc2c(c1)OCCO2 | -1 | 38* | -1 | 5 | 9
O=C1NN(c2ccc(F)cc2)C(=O)/C1=C\c1cnn(-c2ccccc2)c1 | -1 | nt | 1 | 5 | 7
O=C(O)Cn1ccnc1 | 2 | 1 | 2.9* | -5 | 1
O=C(Nc1c(-c2ccccc2)nc2ccc(Cl)cn12)c1cccs1 | + | -11 | 1 | 51* | 4
Cc1ccc(NC(=O)CCSc2nnc(-c3ccco3)o2)cc1 | 12 | 8 | 0 | 2 | -1
CCCC(=O)Nc1sc2c(c1C#N)CCCC2 | 3 | -1 | 0 | 4 | 4
CC(=O)Nc1ccc(S(=O)(=O)N2CCN(C)CC2)cc1 | 0 | 2 | 3.1* | -3 | 3
CCc1nnc(NC(=O)c2cc(-c3ccco3)nc3ccccc23)s1 | -8 | -7 | 0 | 76* | 24
O=C(CSc1nnc(-c2ccccn2)o1)Nc1ccccc1Cl | 4 | -9 | nt | -3 | nt
CC1CCN(C(=S)c2ccccc2O)CC1 | 9 | 30 | 0 | -13 | 31*[fluorescence artefact?]
Cc1c(C(=O)OC2CCC(C)CC2)[nH]c2c1C(=O)CCC2 (stereo not drawn) | -16 | -1 | 0 | 75* | 3
C=CCOC(=O)C1=C(C)OC(N)=C(C#N)C1c1ccoc1 (stereo not drawn) | 88 | -20 | 1 | 102* | -9
O=C(Nc1ccc(F)cc1F)c1noc2c1CCC2 | 45* | 14 | 1 | 85* | 16
Cc1cc(C)n2nc(C(=O)OCC(=O)NCc3ccc(Cl)cc3)nc2n1 | nt | -10 | nt | nt | nt
CC12CCC(=O)N1C(C(=O)NNC(=O)COc1cccc(C(F)(F)F)c1)CS2 (stereo not drawn) | nt | -2 | nt | nt | nt
CC(C)(C)c1ccc(C(=O)OC/C(O)=C(\C#N)c2nc3ccccc3s2)cc1 | -9 | 7 | 1 | -2 | 6
Cc1ccc(/C=C/C(=O)c2ccccc(=O)c2O)cc1C | + | -10 | -1 | 66* | 21
Cc1ccc(C)c2[nH]c(=O)c(CCNC(=O)CCc3ccccc3)cc12 | -4 | 10 | nt | -16 | nt
Cc1noc(C)c1S(=O)(=O)N(CC(=O)NC(C)c1ccccc1)c1ccc(C(C)C)cc1 (stereo not drawn) | -2 | 5 | nt | -7 | nt
Cc1onc(-c2ccccc2)c1C(=O)NC(=S)NNC(=O)c1cccnc1 | -1 | 23 | 1 | 4 | -1
CN1/C(=C\C(=O)c2cccc([N+](=O)[O-])c2)Sc2ccccc21 | -2 | 39* | nt | 11 | nt

Source: PubChem BioAssay (several laboratories)
